EWS-Fli block: EWS/Fli-driven NR0B1 reporter inhibitors, primary screen, A673 cells, NR0B1 luciferase, luminescence, MLPCN library; viability-normalised; inhibition, % at 12.6 µM; 0.67% of 350,000 active; AID 651661, 2012;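 active means mean inhibition of at least 50% after viability correction, with every replicate also passing that limit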;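 further: firefly luciferase signal divided by Alamar Blue viability fluorescence both relative to DMSO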
MITF TRPM1 HTS: activators of MITF-driven TRPM1 promoter reporter, primary screen, cell-based, SK-MEL-5, luciferase, single point; SK-MEL-5 TRPM1-promoter luciferase, 24 h; % of positive control, neutral wells = 0; activation, % at 12.5 µM; 0.75% of 300,000 active; AID 588334, 2011;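 active means mean activation of at least 80% with every replicate also reaching 80%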;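 further: 0% = neutral control wells and 100% = parthenolide positive control wells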
esBAF inh: Bmi1 luciferase reporter increase in mESCs, primary screen, esBAF inhibitor project, mouse ES cells, Bmi1 luciferase knock-in, single point; AID 602393, 2012; 2% of 350,000 active; 24 h; 100% = twice the neutral-well signal; reporter increase, % at 12.5 µM; in the data active means activation above about 40%;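 further: 0% = median of the plate's neutral control wells and 100% = double that signal; a rise in the Bmi1 reporter signal indicates esBAF inhibition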
Wnt bcat act: Wnt/beta-catenin pathway activators, primary screen, cell-based, plate reader, single point; activation, % at 9.35 µM; 1.2% of 300,000 active; Wnt/beta-catenin reporter cell assay, activator; in the data active means activation above about 30%, passing the limit was not always enough;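 further: 0% = neutral control wells and 100% = positive control wells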
TRPM1 prom inh: inhibitors of MITF-dependent TRPM1 promoter reporter, primary screen, cell-based, SK-MEL-5, single point, luciferase | SK-MEL-5 TRPM1 promoter luciferase, 24 h | inhibition, % at 12.5 µM | 0.83% of 330,000 active;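 active means mean inhibition across replicates of 60% or more, whatever share of single replicates reaches that level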
PAX8 inh HTS: inhibitors of PAX8-driven TPO luciferase reporter, primary screen, RMG-I cells, single concentration; SteadyGlo, 24 h; inhibition, % at 12.6 µM; 1.2% of 360,000 active;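 active means mean replicate inhibition at least 60% with every replicate also reaching 60%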;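 further: luciferase light reporting Pax8 driven TPO promoter activity; plate controls were median of neutral control wells for no effect and mitoxantrone controls for full effect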
* marks the source's active call; other numbers are inactive results; ! = a repeat was not active. Hits are enriched below; roughly 4% of the tested compounds scored in any of these assays.

How did C=C1CC2(OC1=O)c1ccccc1CCc1ccccc12 do in these assays?
EWS-Fli block: 52*; MITF TRPM1 HTS: -107; Wnt bcat act: -23; TRPM1 prom inh: 108*; PAX8 inh HTS: 71*

Results for CO[C@H]1CN(C)C(=O)c2cc(NC(=O)C3CC3)ccc2OC[C@H](C)N(C(=O)c2ccncc2)C[C@@H]1C ?
EWS-Fli block: 4; esBAF inh: 0; PAX8 inh HTS: -10

What do the screens show for `COc1ccc(NC(=O)Nc2ccc3c(c2)C(=O)N([C@H](C)CO)C[C@H](C)[C@H](CN(C)Cc2ccc(C(F)(F)F)cc2)OCCCC[C@H](C)O3)cc1`?
EWS-Fli block: -3; esBAF inh: 3; PAX8 inh HTS: 99*

What do the screens show for `COc1ccc2c3c([nH]c2c1)[C@@H](CO)N(C(=O)c1ccncc1)CC31CCN(C(=O)c2ccncc2)CC1`?
EWS-Fli block: -1

Results for Cc1cccc(OCCCC(=O)Nc2ccc(S(N)(=O)=O)cc2)c1 ?
EWS-Fli block: -4; MITF TRPM1 HTS: -1; esBAF inh: -2; Wnt bcat act: 36*; TRPM1 prom inh: 1; PAX8 inh HTS: -2

Results for O=C1/C(=C/c2cccs2)SC(=S)N1c1ccccc1 ?
MITF TRPM1 HTS: 27; esBAF inh: 36; Wnt bcat act: 4; TRPM1 prom inh: -20

How did COCC(=O)N1CC(=O)N2[C@H](CO)[C@H](c3ccc(C#CC4CC4)cc3)[C@H]2C1 do in these assays?
EWS-Fli block: -21; PAX8 inh HTS: -13

How did COc1ccc(-c2cn(CC[C@H]3CC[C@H](N)[C@@H](CO)O3)nn2)cc1 do in these assays?
EWS-Fli block: -36; esBAF inh: 15; PAX8 inh HTS: -32

How did Cc1cccc(S(=O)(=O)N2[C@@H]3CNC[C@H]2C3c2ccc(-c3ccncc3)cc2)c1 (stereo partly specified) do in these assays?
EWS-Fli block: 65*!; PAX8 inh HTS: -2

How did Cc1nccn1C(c1ccccc1)c1ccccc1 do in these assays?
EWS-Fli block: 13; MITF TRPM1 HTS: -4; esBAF inh: -6; Wnt bcat act: 35*; TRPM1 prom inh: 3; PAX8 inh HTS: 15

Results for Cc1cccc(C(=O)N[C@H](C(=O)Nc2ncc(C)s2)C(C)C)c1 ?
EWS-Fli block: 37; MITF TRPM1 HTS: 10; Wnt bcat act: -3; TRPM1 prom inh: -9; PAX8 inh HTS: 70*

What do the screens show for `O=C(NC(=O)c1ccc(Cl)cc1)OC1CCCCC1`?
MITF TRPM1 HTS: 21; TRPM1 prom inh: -19

How did CN(C(=O)CN1CCN(c2cnn(-c3ccccc3)c(=O)c2Cl)CC1)C1CCS(=O)(=O)C1 (stereo unspecified) do in these assays?
EWS-Fli block: 5; MITF TRPM1 HTS: 1; esBAF inh: 6; Wnt bcat act: 44*; TRPM1 prom inh: 0; PAX8 inh HTS: 6

What do the screens show for `CCCNC(=O)N1[C@@H](CO)[C@@H]2c3ccccc3N(C(=O)Nc3cccc(F)c3)C[C@@H]21`?
EWS-Fli block: 6; esBAF inh: -7; PAX8 inh HTS: 6

Results for CO[C@@H]1CN(C)C(=O)c2cc(NC(=O)Nc3ccccc3)ccc2OC[C@@H](C)N(C(=O)Nc2c(C)noc2C)C[C@@H]1C ?
EWS-Fli block: -4; esBAF inh: -1; PAX8 inh HTS: 6

How did COc1ccc(S(=O)(=O)Nc2ccc3c(c2)C(=O)N([C@H](C)CO)C[C@H](C)[C@@H](CN(C)C(=O)Cc2ccccc2)OCCCC[C@H](C)O3)cc1 do in these assays?
EWS-Fli block: 5; esBAF inh: 4; PAX8 inh HTS: 5

How did Cc1ccc(C2CCN(C(=O)Nc3ccc(F)cc3)C2)cc1 (stereo unspecified) do in these assays?
EWS-Fli block: -73; MITF TRPM1 HTS: 95*; esBAF inh: 63*; Wnt bcat act: -1; TRPM1 prom inh: -92; PAX8 inh HTS: -142

How did Clc1cccc(CNc2ccn3nc(-c4ccccc4)cc3n2)c1 do in these assays?
EWS-Fli block: -77; esBAF inh: 50*; Wnt bcat act: 5; PAX8 inh HTS: -143

From PubChem
